A selection: hits, their analogues and other compounds. The true share with any hit is near 2.7%.
INS-1E GSIS act: primary screen for activators of insulin secretion dependent on glucose, INS-1E cells, GLuc reporter luminescence. INS-1E GLuc reporter insulin secretion, 2-3 h. activation, % at 16.6 µM. actives 0.61% (n = 370,000). AID 743287;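 active = lowest replicate activation of at least 40%, so every replicate reaches that level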
PGC1a acetyl inh: lowers PGC1a acetylation signal in U2OS cells. inhibition, % at 15.6 µM. AID 651687. AlphaScreen anti-acetyl-lysine; with virally co-expressed GCN5 acetyltransferase. actives 0.17% (n = 350,000);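 active = every replicate shows inhibition of at least 40%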
EWS-Fli block: blocks EWS/Fli oncoprotein-driven transcription. A673 NR0B1-luciferase reporter, viability-normalised. AID 651661. actives 0.67% (n = 350,000). inhibition, % at 12.6 µM;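 active = mean inhibition of at least 50% after viability correction, with every replicate also passing that limit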;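 also: firefly luciferase signal divided by Alamar Blue viability fluorescence both relative to DMSO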
F508del corr: correctors of CFTR F508del function in bronchial epithelial cells. CFBE cells, YFP halide quenching; stimulated with forskolin plus potentiator P3; % fluorescence drop versus neutral controls. activity (quench increase), % at 7.58 µM. actives 0.36% (n = 350,000). AID 720511;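 active = mean added fluorescence quench of at least 8% versus neutral control, with both replicates also reaching 8%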;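 also: cells transiently co-express mutant CFTR-F508del with the halide-sensitive YFP; corrector assay measuring rescue of mutant channel to the surface after 24 h compound exposure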
PAX8 inh HTS: PAX8 transcriptional activity inhibition; RMG-I TPO-luciferase reporter, SteadyGlo, 24 h; inhibition, % at 12.6 µM; actives 1.2% (n = 360,000); AID 652154;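 active = mean replicate inhibition at least 60% with every replicate also reaching 60%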;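 also: luciferase light reporting Pax8 driven TPO promoter activity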
Env fusion inh: HIV envelope-mediated fusion inhibition; AID 651610; HeLa-JRFL Env/CEM21 cell fusion, luciferase; actives 1.1% (n = 360,000); inhibition, % at 12.3 µM;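 active = mean replicate inhibition score of at least 50 and every replicate individually at or above 50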
Hits are given with their value; . = inactive; ? = inconclusive; / = not tested or not shown; ! = not confirmed by another sample; [ ] = remark or other dose.

SMILES	INS-1E GSIS act	PGC1a acetyl inh	EWS-Fli block	F508del corr	PAX8 inh HTS	Env fusion inh
O=C(NNc1ccc([N+](=O)[O-])cc1)C12CC3CC(CC(C3)C1)C2	.	.	/	/	/	69
CN(C)c1cc[n+](CC(=O)c2ccc(-c3ccccc3)cc2)cc1	.	/	.	.	97.5	63.8
CCOc1ccccc1CNS(=O)(=O)c1cnc[nH]1	44	.	.	.	.	.
CCCN(C)C[C@H]1Oc2ncc(-c3ccccc3)cc2C(=O)N([C@H](C)CO)C[C@@H]1C	/	.	.	.	.	.
O=C1/C(=C/c2cccnc2)CCC/C1=C\c1cccnc1	.	/	54.2	/	.	?
Cc1nn(Cc2ccccc2)c(C)c1NC(=O)CSc1nc(-c2ccccc2)nc2c1cnn2-c1ccccc1	.	.	/	/	/	/
C[C@@H]1CCCCO[C@@H](CN(C)C(=O)Nc2ccc(C(F)(F)F)cc2)[C@H](C)CN([C@H](C)CO)C(=O)c2cc(NS(=O)(=O)c3ccc(Cl)cc3)ccc2O1	.	.	.	.	88.5	.
COc1ccccc1C(CCNCc1ccccc1)c1ccc(OC(C)C)cc1 (stereo unspecified)	.	.	.	.	.	.
Cc1cc(C)c2c(c1)N[C@H](c1cccs1)[C@@H]1CCO[C@H]21	/	/	.	.	.	.
COc1ccccc1/C=C/C=C1\Oc2c(ccc(O)c2CN(C)C)C1=O	.	.	.	.	.	.
Cc1cn(C2CCCCC2)c(=O)n(-c2ccccc2)c1=O	.	.	.	.	.	.
Cc1ccc(S(=O)(=O)Nc2ccc3c(c2)C(=O)N([C@H](C)CO)C[C@@H](C)[C@H](CN(C)S(=O)(=O)c2ccccc2)OCCCC[C@H](C)O3)cc1	.	.	.	.	80	.
Cc1cnc(NC(=O)CCc2ccccc2)s1	.	.	.	8.9	.	.
COc1cccc(S(=O)(=O)N2CCCCN3[C@@H](CO)[C@@H](c4ccc(C#CCC(C)C)cc4)[C@@H]3C2)c1	.	.	.	.	86.1	/
COc1ccc(OC)c(CN2C(=O)c3ccccc3C2c2nnnn2-c2ccc3c(c2)OCCO3)c1 (stereo unspecified)	.	/	52	.	.	.
Cc1cc(C)nc(SCC(=O)NC2=NC(=O)C(C)S2)n1 (stereo unspecified)	.	/	.	.	/	/
Cc1ccccc1-c1ccc([C@@H]2[C@@H](CO)N3C(=O)CN(C(=O)Cc4ccccn4)C[C@H]23)cc1	.	.	.	.	.	/
C[C@H]1CN([C@@H](C)CO)C(=O)c2cc(-c3cccnc3)cnc2O[C@H]1CN(C)C(=O)Cc1cccnc1	.	.	.	.	/	.
O=C(Nc1ccc(F)cc1)N1CC(=O)N2[C@H](CO)[C@H](c3ccc(C#Cc4ccc(F)cc4)cc3)[C@@H]2C1	.	.	.	.	.	/
Cc1nc2c(-c3ccc(F)cc3)c(C)nn2c(C)c1CCC(=O)N1CCN(c2ccccc2)CC1	.	.	.	.	.	.
C[C@H](CO)N1C[C@H](C)[C@H](CN(C)CC2CC2)Oc2ccc(NC(=O)Cn3cnnn3)cc2CC1=O	.	.	.	.	/	.
O=C(c1cccc(F)c1)N1CC(=O)N2[C@H](CO)[C@H](c3ccc(-c4ccccc4F)cc3)[C@H]2C1	.	.	.	.	.	/
COc1cc(O)c(C(CCN2CCCCC2)c2ccc(N(C)C)cc2)c(OC)c1 (stereo unspecified)	.	/	.	.	.	57
COc1ccc(-c2csc(NC(C)=O)n2)cc1OC	/	.	/	/	.	.
COc1ccc(-c2cc3nc4ccccc4n3c(N)c2C#N)cc1	86	.	.	.	.	.
SMILES	INS-1E GSIS act	PGC1a acetyl inh	EWS-Fli block	F508del corr	PAX8 inh HTS	Env fusion inh
C[C@@H]1CN([C@H](C)CO)C(=O)c2cc(C#CC3(O)CCCC3)cnc2O[C@H]1CN(C)S(=O)(=O)c1ccccc1	.	.	.	.	.	.
CCCN1[C@@H]2c3ccc(-c4ccccc4OC)c(=O)n3C[C@@H]2[C@@H](CO)[C@@H]1C(=O)Nc1nccs1	.	/	.	/	.	.
COc1ccc(CN2CC3(CCN(C(=O)Cc4ccncc4)CC3)c3c([nH]c4cc(OC)ccc34)[C@@H]2CO)cc1	.	.	.	.	/	/
CN(C)CCCNC(=O)C[C@H]1CC[C@H](NC(=O)c2ccccc2F)[C@@H](CO)O1	/	.	.	.	.	.
C[C@H](CO)N1C[C@H](C)[C@@H](CN(C)S(=O)(=O)c2cn(C)cn2)Oc2ccc(NS(=O)(=O)c3ccc(Cl)cc3)cc2C1=O	.	.	.	.	/	/
COCOCCn1cc(CN2CCS(=O)(=O)N(Cc3ccc(-c4ccc(Cl)cc4)cc3)C(C)C2=O)nn1 (stereo unspecified)	.	.	.	.	.	57
O=C(Nc1ccc2c(c1)[C@@H]1C[C@@H](CC(=O)N3CCc4ccccc4C3)O[C@@H](CO)[C@@H]1O2)Nc1ccccc1F	.	.	.	.	64.3	.
C[C@@H]1CCCCO[C@H](CN(C)C(=O)Nc2ccc(C(F)(F)F)cc2)[C@H](C)CN([C@H](C)CO)C(=O)c2cc(NS(=O)(=O)c3ccc(Cl)cc3)ccc2O1	.	.	.	.	.	.
C[C@H]1CN([C@@H](C)CO)S(=O)(=O)c2ccc(Br)cc2O[C@H]1CN(C)S(=O)(=O)c1ccc(F)cc1	.	.	.	/	.	63[16.7 µM]
O=C(Nc1cccc([N+](=O)[O-])c1)c1cc2ccccc2cc1O	.	.	.	.	77.6	.
O=S(=O)(c1ccccc1)N1CC2(C1)[C@@H](c1ccccc1)[C@H](CO)N2CC1CC1	.	/	/	.	/	/
COC(=O)N(C)C[C@@H]1OCc2ccccc2-c2c(n(C)c3ccccc23)C(=O)N([C@H](C)CO)C[C@@H]1C	.	.	.	.	.	66!
Cc1ccccc1-c1ccc(C2[C@@H]3CN(C(=O)Nc4cccc(F)c4)C[C@H]2N3)cc1 (stereo partly specified)	93!	.	.	.	85!	/
CCCCOc1ccc(Nc2cc(Cl)ccc2C(=O)O)cn1	.	/	.	.	.	62.8
CO[C@H]1CN(C)C(=O)c2ccc(NC(=O)c3cccc(F)c3)cc2OC[C@@H](C)N(CC2CC2)C[C@H]1C	/	.	.	.	.	.
Cn1cc(CN2CCCC(CNC(=O)c3ccc4c(c3)OCO4)C2)c2ccccc21 (stereo unspecified)	.	.	.	.	.	56
CN1CCSc2ccc(C(=O)Nc3cccc(F)c3)cc21	66.8	/	.	.	.	.
CCOC(=O)[C@]12CCCC=C1N(Cc1ccccc1)C(=O)[C@H](CC(=O)NCCCCc1ccccc1)C2	.	/	.	.	.	.
CCOC(=O)[C@]12CCCC=C1N(CCC1=CCCCC1)C(=O)[C@H](CC(=O)NCCC(C)C)C2	.	/	.	.	.	.
Cc1ccc(S(=O)(=O)N(CC(=O)NCCC2=CCCCC2)Cc2ccccc2F)cc1	/	.	/	/	/	/

From PubChem BioAssay
